Here are results for four molecules from PubChem BioAssay (EPA / NIEHS).

Each structure is given as a SMILES string. Several values for one entry are separate records, joined by “and”; a condition that tells them apart may be missing. Equal values may be shown once. Results filed as inconclusive are left out. More than one record can exist for a structure, and the calls need not agree. Activity calls are given as the source filed them. The calls were made as follows, unless noted: active = hit-call score of the fitted dose curve at least 0.9, where 1 is the maximum; inactive = score below 0.9.

The term AC50 denotes the concentration giving half of the maximal activity seen.

Read-out in assay [1]: Monocyte Chemoattractant Protein-1 (MCP1), CCL2 (gene 6347)
The experiment in a line: BSK_hDFCGF_MCP1: BioMAP Diversity Plus: hDFCGF Assay for Monocyte Chemoattractant Protein-1 (MCP1) Biomarker Activity (AID 2284285). Particulars: primary human foreskin fibroblasts. An outline of the steps:
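Human foreskin fibroblasts (hDFCGF system) were exposed to compound and secreted MCP-1 was measured by ELISA after 24 hours. Activity was fitted relative to DMSO. Cytotoxicity was checked by SRB total-protein staining in parallel cultures.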

Read-out in assay [2]: Intercellular Adhesion Molecule 1 (ICAM1), ICAM1 (gene 3383)
In words: BSK_hDFCGF_ICAM1: BioMAP Diversity Plus: hDFCGF Assay for Intercellular Adhesion Molecule 1 (ICAM1) Biomarker Activity (AID 2284287). The following applies: primary human foreskin fibroblasts. The method, boiled down:
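Primary human foreskin fibroblasts (hDFCGF system) dosed with chemical; ICAM-1 quantified by ELISA at 24 h relative to DMSO. Parallel SRB total-protein staining to assess overt cytotoxicity.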

Read-out in assay [3]: TIMP metallopeptidase inhibitor 2 (TIMP2), TIMP2 (gene 7077)
In words: BSK_hDFCGF_TIMP2: BioMAP Diversity Plus: hDFCGF Assay for TIMP metallopeptidase inhibitor 2 (TIMP2) Biomarker Activity (AID 2284289). The following applies: primary human foreskin fibroblasts. The method, boiled down:
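Primary human foreskin fibroblasts in the hDFCGF system, dosed for 24 h; TIMP-2 level measured by ELISA, fitted in the positive direction against DMSO; cytotoxicity checked in parallel by sulforhodamine B total protein staining.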

Read-out in assay [4]: Interleukin-1 alpha (IL1a), IL1A (gene 3552)
In words: BSK_IMphg_IL1a: BioMAP Diversity Plus: IMphg Assay for Interleukin-1 alpha (IL1a) Biomarker Activity (AID 2284290). The following applies: primary human endothelial cells with macrophages. An outline of the steps: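 Human venular endothelial cells co-cultured with macrophages, IMphg system. IL-1α is measured by ELISA 24 h after dosing and fitted in the positive direction against DMSO. Cytotoxicity is assessed by SRB staining of parallel cultures.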

Read-out in assay [5]: E-selectin (Homo sapiens) (UniProt P16581)
In words: BSK_IMphg_ESelectin: BioMAP Diversity Plus: IMphg Assay for Eselectin Biomarker Activity (AID 2284291). Particulars: primary human endothelial cells with macrophages. The method, boiled down: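 Human venular endothelial cell–macrophage co-culture, E-selectin measured by ELISA 24 h after chemical dosing. Signal fitted in the positive direction against DMSO as negative control and baseline.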

Assay [6] can be described thus: BSK_IMphg_SRB: Viability Assessment in the BioMAP Diversity Plus: IMphg Assay (AID 2284292).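 Also: measured one day after compound addition.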 The following applies: primary human endothelial cells with macrophages. The method, boiled down:
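Human venular endothelial cells with macrophages, 24 h after chemical dosing; total protein by 0.1% SRB staining after 10% TCA fixation, read at 560 nm. Positive-direction fitting versus DMSO baseline.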

Read-out in assay [7]: Macrophage colony-stimulating factor (MCSF), CSF1 (gene 1435)
In words: BSK_IMphg_MCSF: BioMAP Diversity Plus: IMphg Assay for Macrophage colony-stimulating factor (MCSF) Biomarker Activity (AID 2284293). Particulars: primary human endothelial cells with macrophages. The method, boiled down: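 Co-culture of human venular endothelial cells and macrophages, 24 hours of chemical exposure. M-CSF quantified by ELISA, with parallel SRB total-protein staining for cytotoxicity; activity fitted relative to DMSO.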

Read-out in assay [8]: Interleukin-10 (IL10), IL10 (gene 3586)
The experiment in a line: BSK_IMphg_IL10: BioMAP Diversity Plus: IMphg Assay for Interleukin-10 (IL10) Biomarker Activity (AID 2284294). Particulars: primary human endothelial cells with macrophages. An outline of the steps: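 Human venular endothelial cells cocultured with macrophages, dosed 24 h; IL-10 measured by ELISA, activity relative to DMSO. Cytotoxicity assessed in parallel cultures by sulforhodamine B total-protein staining.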

Assay [9] in a line: BSK_IMphg_SRB.Mphg: Macrophage Viability Assessment in the BioMAP Diversity Plus: IMphg Assay (AID 2284295). The following applies: primary human endothelial cells with macrophages. An outline of the steps: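 Venular endothelial cells co-cultured with macrophages, read 24 h after dosing. Total protein measured by 0.1% SRB staining after 10% TCA fixation, absorbance at 560 nm. Fitted in positive direction against DMSO baseline.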

Read-out in assay [10]: Thrombomodulin, THBD (gene 7056)
The experiment in a line: BSK_LPS_Thrombomodulin: BioMAP Diversity Plus: LPS Assay for Thrombomodulin Biomarker Activity (AID 2284296). The following applies: primary human HUVEC with PBMC. An outline of the steps: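 Human umbilical vein endothelial cells co-cultured with PBMC and stimulated with LPS; cell-surface thrombomodulin measured by ELISA 24 hours after compound. Gain or loss versus DMSO; cytotoxicity checked by SRB staining in parallel cultures.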

Read-out in assay [11]: CD69, CD69 (gene 969)
In words: BSK_LPS_CD69: BioMAP Diversity Plus: LPS Assay for CD69 Biomarker Activity (AID 2284303). Particulars: primary human HUVEC with PBMC. The method, boiled down:
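Human umbilical vein endothelial cells co-cultured with PBMC under LPS stimulation, chemical exposure 24 h; cell-surface CD69 measured by ELISA and fitted in the positive direction versus DMSO.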

Assay [12] in a line: IUF_NPC2c_oligodendrocyte_migration_120hr: Leibniz Research Institute for Environmental Medicine (IUF) 120-hour Neural Progenitor Cell Migration Assay for Oligodendrocyte Migration (NPC2c) (AID 2284297).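 Also: O4-positive oligodendrocyte migration distance divided by radial glia migration distance.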 The method, boiled down: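 Using fetal brain neural progenitor spheres differentiating in N2 medium at 37C, compounds were present for 120 h. Oligodendrocyte migration distance, normalized to radial glia migration, was measured from imaged O4 staining.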

A short description of assay [13]: IUF_NPC2a_radial_glia_migration_120hr: Leibniz Research Institute for Environmental Medicine (IUF) 120-hour Neural Progenitor Cell Migration Assay for Radial Glia Migration (NPC2a) (AID 2284298). The method, boiled down: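 Exposure of 0.3 mm primary hNPC spheres runs day 0 to 120 h with a half-volume medium change at day 3. Fixed cells get Hoechst staining; high-content analysis of nuclear positions yields radial glia migration distance per well, compared against DMSO controls.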

Assay [14] can be described thus: IUF_NPC2a_radial_glia_migration_72hr: Leibniz Research Institute for Environmental Medicine (IUF) 72-hour Neural Progenitor Cell Migration Assay for Radial Glia Migration (NPC2a) (AID 2284299). An outline of the steps:
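Migration out of plated human neural progenitor spheres is scored at 72 h as the distance in um from the sphere core edge to the edge of the migration area. Values are the mean of four manual measurements per well, normalised to DMSO.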

Assay [15] in a line: IUF_NPC2b_neuronal_migration_120hr: Leibniz Research Institute for Environmental Medicine (IUF) 120-hour Neural Progenitor Cell Migration Assay for Neuron Migration (NPC2b) (AID 2284300). The method, boiled down: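 Fetal human NPC spheres migrate on PDL/laminin during 120 h compound treatment; neuronal migration distance, glia-normalized, scored versus DMSO control.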
Assay [16] in a line: IUF_NPC3_neuronal_differentiation_120hr: Leibniz Research Institute for Environmental Medicine (IUF) 120-hour Neuronal Differentiation Assay (NPC3) (AID 2284301). An outline of the steps:
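Primary human fetal neural progenitor spheres (GW 16-19, 0.3 mm) plated on poly-D-lysine/laminin in N2 medium, exposed from day 0 for 120 h with half-medium refresh at day 3. TUBB3+ cells as percent of Hoechst nuclei in migration area; DMSO baseline.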

A short description of assay [17]: IUF_NPC4_neurite_length_120hr: Leibniz Research Institute for Environmental Medicine (IUF) 120-hour Neuronal Morphology Assay for Neurite Length (NPC4) (AID 2284302). An outline of the steps:
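Human fetal cortex (GW 16-19) neural progenitor spheres, 0.3 mm, were plated on poly-D-lysine/laminin in N2 differentiation medium and exposed from day 0 for 120 h, half-feeding at day 3. Mean TUBB3+ neurite length (µm) came from skeletonized images, relative to DMSO.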

A short description of assay [18]: IUF_NPC5_oligodendrocyte_differentiation_120hr: Leibniz Research Institute for Environmental Medicine (IUF) 120-hour Oligodendrocyte Differentiation Assay (NPC5) (AID 2284304; active = hit-call score of the fitted dose curve at least 0.9, where 1 is the maximum;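 also: primary human fetal neural progenitor spheres plated to migrate and differentiate; share of O4-positive cells among Hoechst nuclei found by CNN image analysis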). The method, boiled down: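 After plating on poly-D-lysine/laminin, fetal-derived hNPC spheres differentiated for 120 h at 37C in compound-containing N2 medium, refreshed by half on day 3. O4 immunostaining over Hoechst nuclei in the migration zone gave oligodendrocyte percentage relative to DMSO.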

Assay [19] can be described thus: IUF_NPC4_neurite_area_120hr: Leibniz Research Institute for Environmental Medicine (IUF) 120-hour Neuronal Morphology Assay for Neurite Area (NPC4) (AID 2284305; active = hit-call score of the fitted dose curve at least 0.9, where 1 is the maximum). The method, boiled down: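 Human fetal cortex-derived neural progenitor spheres (0.3 mm, GW 16-19) plated on poly-D-lysine/laminin in N2 differentiation medium and exposed from day 0 for 120 h across 7 concentrations plus solvent control. Neurite area is mean pixel area per TUBB3-positive neuron via skeletonization, analysed relative to DMSO.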

A short description of assay [20]: IUF_NPC2-5_cytotoxicity_72hr: Cytotoxicity Assessment at 72 hours in the Leibniz Research Institute for Environmental Medicine (IUF) Neural Progenitor Cell Migration and Differentiation Assay for Cytotoxicity (NPC2-5) (AID 2284306; active = hit-call score of the fitted dose curve at least 0.9, where 1 is the maximum;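 also: LDH release into supernatant measured by resorufin fluorescence marking membrane damage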). An outline of the steps:
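Human fetal (GW 16-19) neural progenitor spheres, 0.3 mm, plated on poly-D-lysine/laminin in N2 differentiation medium and exposed from day 0 to 7 concentrations plus solvent control (DMSO ≤0.1%). LDH-dependent resazurin-to-resorufin fluorescence in supernatant at 72 h.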

Chain of E-selectin (Homo sapiens) (P16581 whole entry, looked up): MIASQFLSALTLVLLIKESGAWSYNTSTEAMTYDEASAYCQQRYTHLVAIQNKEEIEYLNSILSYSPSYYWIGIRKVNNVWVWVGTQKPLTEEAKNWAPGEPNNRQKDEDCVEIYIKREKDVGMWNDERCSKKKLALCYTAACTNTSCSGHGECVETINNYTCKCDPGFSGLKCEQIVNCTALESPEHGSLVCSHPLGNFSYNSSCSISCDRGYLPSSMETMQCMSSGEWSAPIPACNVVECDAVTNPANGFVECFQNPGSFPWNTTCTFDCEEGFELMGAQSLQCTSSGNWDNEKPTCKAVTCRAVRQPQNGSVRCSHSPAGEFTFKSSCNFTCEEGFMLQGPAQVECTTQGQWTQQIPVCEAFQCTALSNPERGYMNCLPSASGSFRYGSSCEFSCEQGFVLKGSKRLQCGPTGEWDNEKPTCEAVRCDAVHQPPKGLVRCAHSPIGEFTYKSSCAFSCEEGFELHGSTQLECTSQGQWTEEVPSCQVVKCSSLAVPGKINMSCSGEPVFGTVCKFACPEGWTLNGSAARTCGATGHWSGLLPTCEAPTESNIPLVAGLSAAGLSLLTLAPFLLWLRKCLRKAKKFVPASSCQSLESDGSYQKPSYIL

Turning to `O=C(CC(=O)C(F)(F)C(F)(F)C(F)(F)F)c1cccs1`, the result in assay [1], in [2], in assay [3], in assay [4], in assay [7] and in assay [11] was inactive. Also, the AC50 in [3] is 7.8 µM (active); in assay [4], 47.6 µM (active); in [5], 40.3 µM (active) and 42 µM (active); in assay [6] it was 44.9 µM (active) and 39.7 µM (active); in assay [8], 22 µM (active) and 29.2 µM (active); in assay [9], 43.1 µM (active) and 42.7 µM (active). Also, in [10], the AC50 was 55.5 µM (active) and 54.2 µM (active).
As for `O=C1NS(=O)(=O)c2ccccc21`, the result in assay [1], in [2], in assay [3], in assay [10], in assay [12] and in assay [13] was inactive. Also, the call in assay [14], in assay [15], in assay [16], in [17], in [11] and in assay [18] was inactive. The molecule was classed as inactive in assay [19] and in assay [20]. Also, in assay [10], the AC50 is 1.09 µM (active).
With `O=P(O)(O)CCC(F)(F)C(F)(F)C(F)(F)C(F)(F)C(F)(F)C(F)(F)C(F)(F)C(F)(F)F`, the result in [1], in [2], in [3], in assay [4], in [6] and in [7] was inactive. Besides, the outcome in assay [9], in assay [10] and in [11] was inactive. Besides, the AC50 was 25.7 µM (active) in [2]; 37.8 µM (active) and 34.5 µM (active) in assay [5]; 39.7 µM (active) and 31.3 µM (active) in assay [8].
Regarding `C=CC(=O)OCCC(F)(F)C(F)(F)C(F)(F)C(F)(F)C(F)(F)C(F)(F)C(F)(F)C(F)(F)F`, the values for the concentration at half-maximal activity (AC50) in assay [1], in assay [2] and in [10] were 7.29 µM (active), 1.19 µM (active) and 2.94 µM (active), respectively. Moreover, the result in assay [1], in [2], in assay [3], in assay [4], in assay [5] and in assay [6] was inactive. For the same molecule, the result in assay [7], in assay [8], in [9], in assay [10] and in assay [11] was inactive.
